Measured values taken from PubChem BioAssay AID485344 (National Center for Advancing Translational Sciences (NCATS), 2010).
Hit rate of the full screen: of about 340,000 compounds, about 6,900 (2%) were called active. The full list was thinned out, with actives kept by preference. Unmarked numbers belong to inactive results. Cut-off read from the data, not from the text of the source: active = inhibition above about 30%; inactive = below that, where a call was filed.

target: D(2) dopamine receptor (Homo sapiens) (UniProt P14416); assay: HTS Assay for Allosteric Antagonists of the Human D2 Dopamine Receptor: Primary Screen for Antagonists; conditions: HEK293 TREx D2 cells, calcium flux, dopamine EC80; at 10 µM; active compounds read high; note: 0% is about no effect
Procedure, shortened: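 HEK293 T-REx D2 cells, tet-induced, calcium dye no-wash. Cpd pintool add, 180 s kinetic, then EC80 DA, 180 s kinetic. Ca flux read.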

Chain of D(2) dopamine receptor (Homo sapiens) (P14416 whole entry, looked up): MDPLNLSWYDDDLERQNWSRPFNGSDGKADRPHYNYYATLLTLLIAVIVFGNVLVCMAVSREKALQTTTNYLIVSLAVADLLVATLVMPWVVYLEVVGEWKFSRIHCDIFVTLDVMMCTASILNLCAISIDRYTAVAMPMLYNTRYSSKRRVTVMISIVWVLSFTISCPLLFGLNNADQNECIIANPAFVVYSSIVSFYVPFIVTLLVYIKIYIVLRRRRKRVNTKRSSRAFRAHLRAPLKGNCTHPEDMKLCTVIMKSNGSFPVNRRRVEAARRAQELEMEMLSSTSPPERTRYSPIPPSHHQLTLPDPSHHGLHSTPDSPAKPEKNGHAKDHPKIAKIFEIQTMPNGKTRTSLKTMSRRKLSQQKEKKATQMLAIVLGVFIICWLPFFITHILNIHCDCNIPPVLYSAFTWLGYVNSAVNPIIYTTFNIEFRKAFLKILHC

| Compound | inhibition |
| --- | --- |
| Cc1cccc(-n2c(C)cc(/C=N\NC(=O)c3cccs3)c2C)c1 | 2.76% |
| CN1CCN(S(=O)(=O)c2ccc(N3CCN(c4ccccc4O)CC3)c([N+](=O)[O-])c2)CC1 | 6.91% |
| COc1ccccc1C(=O)NCC(=O)OCC(=O)Nc1nnc(-c2ccccc2)o1 | 1.12% |
| CC(=O)c1c(C)[nH]c(C(=O)OCC(=O)Nc2c(C)cccc2C)c1C | -33.4% |
| COc1cc2[nH]c(=O)n(Cc3ccc(C(=O)NC4CCN(Cc5ccccc5)CC4)cc3)c(=O)c2cc1OC | 90.8% (active) |
| Cc1c(CN2CC[C@@H](N3CCN(c4ccccn4)CC3)[C@H](O)C2)[nH]c2ccc(F)cc12 | 51.4% (active) |
| CC(C)c1ccc(C(=O)NCCCc2ccccc2)cc1 | -23.5% |
| CC(=O)N(CC1CCCO1)C1(C(=O)NC2CCCC2)CCCCC1 (centres undefined) | -1.19% |
| Cc1cc(C)cc(C(=O)NCC(=O)OCC(=O)N2CCCCC2)c1 | 1.51% |
| COC(=O)C1=C(C)NC2=C(C(=O)c3ccccc32)C1c1ccc(-c2ccc(C(=O)O)cc2)o1 (centres undefined) | 54.8% (active) |
| Cc1cc(C)cc(C(=O)N2CCN=C2SCc2ccc([N+](=O)[O-])cc2)c1 | -7.25% |
| CC(C)CN(CC(C)C)C(=O)CN1c2cccc3cccc(c23)S1(=O)=O | -10.2% |
| COc1ccc(Cl)cc1NC(=O)COc1ccc2c(c1)OCO2 | 7.9% |
| Cc1cc(C(=O)NC2CC(C)(C)Cc3c2cnn3-c2ccccc2)n[nH]1 (centres undefined) | -16% |
| CCN(C(=O)CSc1nc(N)cc(=O)[nH]1)C1CCS(=O)(=O)C1 (centres undefined) | 10.5% |
| C/C=C/c1ccc(OCC(O)CN2CCCCCCC2)c(OC)c1 (centres undefined) | -10.5% |
| CCOc1ccc(NC(=O)CN(C)C(=O)CSc2ccccc2)cc1OCC | 13.7% |
| CC(=C1C(=O)c2ccccc2C1=O)N1CCN(c2ccccn2)CC1 | 56.1% (active) |
| CCOC(=O)CSc1nnc(-c2ccco2)n1C | 25.3% |
| Cc1nnc(SCC(N)=O)n1CC1CCCO1 (centres undefined) | 32.8% (active) |
| Cc1nn(Cc2ccccc2)c(C)c1C(=O)NCCCN1CCCC1=O | 0.482% |
| COc1cc(/C=N/NC(=O)Cc2ccccc2)cc(OC)c1OC | 1.38% |
| CCS(=O)(=O)N1CCC(C(=O)N2CCN(c3ccccc3)CC2)CC1 | -2.98% |

| Compound | inhibition |
| --- | --- |
| CCOC(=O)c1ccc(NC(=O)C2CC(=O)Nc3nc4ccccc4n32)cc1 (centres undefined) | -12.3% |
| Cc1csc(SCC(=O)N(c2ccccc2)C(C)C)n1 | -0.577% |
| CC(NCC(=O)Nc1ccccc1C(=O)NC1CC1)c1ccccc1Cl (centres undefined) | 26.6% |
| CCN1CCN(C(=O)Cn2nc(C)n3c(cc4c(OC)cccc43)c2=O)CC1 | 35.3% (active) |
| c1ccc(COc2nsnc2N2CCOCC2)cc1 | -11.6% |
| COc1cc([N+](=O)[O-])ccc1NC(=O)COC(=O)CCOc1ccc(C)cc1 | -25.8% |
| CC1CCCCN1C(=S)NCc1ccccc1 (centres undefined) | 31.9% (active) |
| Cc1cccc(OCC(=O)Nc2ccc(C(=O)O)cc2NC(=O)COc2cccc(C)c2)c1 | -10.4% |
| Cc1ccc(C)c(NC(=O)C(c2ccccc2)N2CCN(CC(=O)NC3CC3)CC2)c1 (centres undefined) | 5.16% |
| O=C(C1CCC1)N1CCN(c2ccccc2)CC1 | 1.73% |
| O=C(/C=C/c1ccccc1[N+](=O)[O-])OCC(=O)N1CCCC1 | 4.52% |
| COc1ccc(C(C)(C)C)cc1NC(=O)CCN1C(=O)C2CCCCC2C1=O (centres undefined) | 11.5% |
| O=C(NCCS(=O)(=O)N1CCN(c2ccccc2)CC1)c1ccco1 | 9.95% |
| Clc1ccc(C[n+]2cc(-c3ccccc3)n3c2CCC3)cc1 | -18.7% |
| Cn1c(C(=O)NCCCN2CCN(c3cccc(Cl)c3)CC2)cc2c(=O)n(C)c3ccccc3c21 | 95.2% (active) |
| O=C(CNc1ccccc1N1CCCC1=O)Nc1cc(Cl)ccc1-n1cncn1 | 8.23% |
| OCC[C@H]1C[C@H](O)[C@@H](O)[C@]2(CCc3ccccc3O2)O1 | 4.64% |
| COc1cc(CN2CCCN(C)CC2)c([N+](=O)[O-])cc1OC | 24.2% |
| COc1ccc(/C=C/CN2CCCC(C(=O)c3cc(F)ccc3F)C2)cc1 (centres undefined) | 34.2% (active) |
| CCc1ccc(NC(=O)Cn2ncn3c(cc4ccccc43)c2=O)cc1 | 12.2% |
| COc1ccc(C)cc1S(=O)(=O)Nc1cc2c3c(c1)CCC(=O)N3CCC2 | 6.3% |
| Cc1ccccc1NC(=O)COc1cccc2c1CCNC2=O | -0.505% |
| CC(=O)N1C(=O)C2(Nc3ccccc3N2)c2ccccc21 | 34.2% (active) |

| Compound | inhibition |
| --- | --- |
| CCOc1c(OC)cc(C2C(C#N)=C(N)Oc3n[nH]c(-c4ccncc4)c32)cc1OC (centres undefined) | -9.43% |
| CC1CN(c2nc(Nc3ccccc3)nc(N)c2[N+](=O)[O-])CC(C)O1 (centres undefined) | 13.4% |
| O=C(Nc1ccc(-c2nnc(-c3ccccc3)o2)cc1)C1CCCO1 (centres undefined) | -12.9% |
| COc1cc(OC)c2ccc(=O)oc2c1C(CCN1CCN(c2ccccc2)CC1)c1ccc2c(c1)OCO2 (centres undefined) | 94% (active) |
| CN(c1cccc(NC(=O)Nc2ccc(Cl)cc2)c1)S(C)(=O)=O | 4.52% |
| O=S(=O)(c1ccc(Br)cc1)c1nc(-c2ccccc2)oc1N1CCOCC1 | 15.8% |
| Cc1cccc(-c2oc3ccc(-c4ccc5c(c4)OCO5)cc3c2C#Cc2cncn2C)c1 | 11.3% |
| Cn1c(C(=O)NCCN2CCc3ccccc3C2)cc2c(=O)[nH]c3ccccc3c21 | 32.3% (active) |
| O=C(c1ccc2c(c1)OCCO2)C1CCN(S(=O)(=O)c2cccc(F)c2)CC1 | 61.3% (active) |
| O=C(CSc1nnc(Nc2ccccc2F)s1)NC1CCCC1 | 12.9% |
| Cc1ccnc(Nc2nc3ccccc3s2)n1 | 39.5% (active) |
| CCOc1ccc(C(=O)CCC(=O)NC2=NCCS2)cc1 | -11.7% |
| Cc1cc(C)nc(NC(=O)c2cccc([N+](=O)[O-])c2)c1 | 14.3% |
| CCN(C(=O)CSc1nc2ccccc2n1CC)C1CCS(=O)(=O)C1 (centres undefined) | 8.24% |
| CCN(CC)C(=O)CN(c1cccc([N+](=O)[O-])c1)S(=O)(=O)c1ccccc1 | -8.71% |
| Cc1ccc(C(=O)OC(C)CN2CCOCC2)cc1 (centres undefined) | 12.8% |
| CCOc1ccc(NC(=O)COC(=O)C2CCC(=O)N2)c([N+](=O)[O-])c1 (centres undefined) | -10.6% |
| O=C(NCC(c1cccs1)N1CCOCC1)c1cc(Cl)ccc1[N+](=O)[O-] (centres undefined) | 11.5% |
| COc1ccc(C(=O)OCC(=O)Nc2cccc(C(C)=O)c2)cc1OC | 113% (active) |
| CCOc1ccc(NC(=O)CN(C)C(=O)c2cccc(S(=O)(=O)N3CCCC3)c2)cc1OCC | -1.88% |
| Cc1cc(OCCCN2CCN(Cc3ccccc3)CC2)ccc1[N+](=O)[O-] | -14.3% |
| C=CCN1C(=O)C(O)(CC(=O)c2ccccn2)c2ccccc21 (centres undefined) | 3.67% |
| Cc1ccc(-c2c[n+](CC(=O)Nc3ccccc3)c3n2CCC3)cc1 | 7.8% |

| Compound | inhibition |
| --- | --- |
| COc1cc2ccccc2cc1C(=O)Nc1ccncc1 | 5.03% |
| CCc1nnc(NC(=O)C2CCN(C(=O)c3ccccc3C)CC2)s1 | 14.3% |
| CC1CCCCN1C(=O)CCS(=O)(=O)Cc1ccccc1 (centres undefined) | 3.72% |
| COc1ccc(CN2CCN(Cc3cn(C)nc3-c3ccccc3)CC2CCO)c(C)c1C (centres undefined) | 33.2% (active) |
| NS(=O)(=O)c1ccc(NC(=O)COC(=O)CCc2c[nH]c3ccccc23)cc1 | 2.49% |
| CCn1cc(C(=O)N2CCN(C3CCCCC3)CC2)c2cc(OC)c(OC)cc2c1=O | 2.69% |
| Cc1ccc(C)c(OCC(=O)NNC(=O)C2CCC2)c1 | -10.9% |
| CC(C)(C)OC(=O)NCCCCCNC(=O)c1nc[nH]c1C(=O)NCc1ccccc1 | 7.02% |
| CCN(CC)CCn1c2c(c(SCC(=O)Nc3ccc(C(C)C)cc3)nc1=O)CCC2 | 14.2% |
| COc1ccc(S(=O)(=O)N2CCOCC2)cc1NC(=O)CC1CC2CCC1C2 (centres undefined) | -10.8% |
| c1ccc2c(c1)OCC(CNc1ncnc3nc[nH]c13)O2 (centres undefined) | -3.03% |
| Cc1cccc(-n2c(Cc3cc(=O)[nH]c(=O)[nH]3)nnc2SCC(=O)Nc2cccc(C(F)(F)F)c2)c1 | 36.6% (active) |
| CCOc1ccc(C(C)NC(=O)CN2C(=O)NC3(CCCCC3)C2=O)cc1OCC (centres undefined) | -2.35% |
| COc1ccc(CN2CC(C(=O)NCCc3ccc(Cl)cc3)CC2=O)cc1 (centres undefined) | 4.69% |
| C[C@H](NC(=O)c1ccccc1)C(=O)OCC(=O)c1c[nH]c2ccccc12 | -14% |
| COc1ccc(-c2cc(C(=O)NCCCn3ccnc3)no2)cc1 | 3.91% |
| O=C(CCNC(=O)c1ccc(Br)cc1)NCC(c1ccco1)N1CCCCC1 (centres undefined) | 17% |
| Cc1ccc(S(=O)(=O)N2CCCCC2)cc1C(=O)N(C)CC(=O)Nc1cccc(F)c1 | 31.6% (active) |
| COCc1c(C(=O)OCC(=O)Nc2ccc(OC(F)F)cc2)oc2ccccc12 | -10.8% |
| COc1ccc(OCCCCN2CCC(C)CC2)cc1 | 7.68% |
